# Results: PubChem BioAssay (Tox21)
# Results filed as inconclusive are left out. A number with no mark means an inactive call. Activity calls are given as the source filed them. Calls follow the shape of the full dose curve.
# Assay: qHTS assay to identify small molecule agonists of the progesterone receptor (PR) signaling pathway - cell viability counter screen (AID 1346799); also: nearly all actives have a fitted effect of over 45% in size
# Conditions: PR-UAS-bla HEK293T viability, CellTiter-Glo luminescence, 16 h; series mostly up to 92.4 µM; activity change, negative = cytotoxicity: at the top concentration
# From the text: National Center for Advancing Translational Sciences [NCATS]
# NIH Chemical Genomics Center [NCGC]
# U.S. Environmental Protection Agency [EPA]
# National Institutes of Environmental Health Sciences [NIEHS]
# National Toxicology Program [NTP]
# U.S. Food and Drug Administration [FDA]
# Progesterone receptor (PR), a nuclear hormone receptor, plays an important role in development, metabolic homeostasis and reproduction. It is activated by the steroid hormone progesterone. Endocrine disrupting chemicals (EDCs) and their interactions with steroid hormone receptors like PR causes disruption of normal endocrine function. To identify the compounds that stimulate PR signaling, a PR-UAS-bla GripTite cell line i.e. PR-UAS-bla HEK293T (Invitrogen, Carlsbad, CA, USA) containing a beta-lactamase reporter gene under the control of an UAS response element was used to screen Tox21 10K compound library. The cytotoxicity of the Tox21 compound library against the PR-bla cell line was tested in parallel by measuring the cell viability using CellTiter-Glo assay in the same wells.
# Tox21 Assay Protocol Summary:
# PR-UAS-bla HEK293T cells were dispensed at 3,000 cells/5 uL of assay medium containing 2% charcoal stripped FBS per well into black wall/clear-bottom 1536-well plates using a Multidrop Combi (ThermoFisher Scientific, Waltham, MA) dispenser. After the assay plates were incubated at a 37C and 5% CO2 for 6 hr, 23 nL of compounds dissolved in DMSO, positive controls or DMSO only was transferred to the assay plate by a Pintool station (Kalypsys, San Diego, CA). The plates were incubated at 37C and 5% CO2 for 16 hr. Then 1 uL of LiveBLAzer B/G FRET substrate was added using a Flying Reagent Dispenser (FRD, Aurora Discovery, San Diego, CA), the plates were incubated at room temperature for 2 hours, and fluorescence intensity was measured by an Envision plate reader (PerkinElmer, Shelton, CT). For cell viability readout that measures cytotoxicity, 4 uL/well of CellTiter-Glo reagent was added into the assay plates using a FRD. After 30 min incubation at room temperature, the luminescence intensity in the plates was measured using a ViewLux (PerkinElmer) plate reader.
# % is scaled to controls: 0 for no effect and ±100 for the full control effect; potency is read from the fitted curve at half-maximal effect.
Structure (SMILES),"activity change, negative = cytotoxicity",Potency
OCC(c1ccc(Cl)cc1)c1ccc(Cl)cc1,-17%,–
ClC(Cl)=C(c1ccc(Cl)cc1)c1ccccc1Cl,-11.6%,–
O=S(=O)(C(Cl)(Cl)Cl)C(Cl)(Cl)Cl,-6.06%,–
C[C@]12CC[C@@H](O)C[C@@H]1CC[C@@H]1[C@@H]2CC[C@]2(C)C(=O)CC[C@@H]12,–,68.6 µM (active)
CNC(=O)Oc1cc(C)c(SC)c(C)c1,0%,–
O=C(c1ccccc1)C(Cl)Cl,3.8%,–
Oc1c(I)cc(I)cc1I,24.4%,–
c1ccc2c(c1)Sc1ccccc1N2CC1CN2CCC1CC2 (stereo not given),–,13.3 µM (active)
Clc1ccccc1-c1ccccc1Cl,-7.78%,–
N#Cc1cc([N+](=O)[O-])ccc1N,0%,–
CCN(CC)C(=O)Cl,-2.91%,–
Nc1ccc([N+](=O)[O-])cc1,–,7.7 µM (active)
Cc1ccc2nc3sc(=O)sc3nc2c1,-2.84% [at 19 µM],–
CN1CSC(=S)N(C)C1,–,24.3 µM (active)
Cc1ccc(N(SC(F)(Cl)Cl)S(=O)(=O)N(C)C)cc1,-4.23%,–
